# MITF primary: human MITF inhibition, primary screen; O75030; AID 1259374; inhibition, % at 2.6 µM; AlphaScreen MITF homodimerization, bead proximity signal; 650,000 compounds, 0.91% hits; in the data active means inhibition above about 50%;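 further: 0% = vehicle wells with protein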
# Target sequence (O75030 whole entry, looked up): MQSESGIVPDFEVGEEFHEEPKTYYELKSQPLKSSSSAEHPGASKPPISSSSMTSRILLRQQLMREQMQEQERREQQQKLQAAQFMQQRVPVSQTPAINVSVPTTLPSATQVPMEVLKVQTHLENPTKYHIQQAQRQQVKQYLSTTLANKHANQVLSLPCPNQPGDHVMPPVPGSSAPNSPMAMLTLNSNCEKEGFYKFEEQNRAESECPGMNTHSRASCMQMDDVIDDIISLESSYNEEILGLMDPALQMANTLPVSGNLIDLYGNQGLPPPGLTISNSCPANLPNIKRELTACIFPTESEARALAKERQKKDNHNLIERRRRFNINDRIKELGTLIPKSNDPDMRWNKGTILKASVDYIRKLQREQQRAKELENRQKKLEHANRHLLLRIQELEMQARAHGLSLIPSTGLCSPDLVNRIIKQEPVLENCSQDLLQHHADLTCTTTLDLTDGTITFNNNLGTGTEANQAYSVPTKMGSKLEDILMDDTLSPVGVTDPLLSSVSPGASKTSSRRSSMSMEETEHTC
# FBW7 activator: activators of human E3 ligase FBW7 | AlphaScreen FBW7–phospho-cyclin E peptide binding, activator screen | normalized activity (activation), % at 26.1 µM | 650,000 compounds, 0.13% hits | AID 1259310; in the data active means normalized activity above about 1.9%;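 further: purified mutant Fbw7 with reduced substrate affinity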
# TEAD-YAP block: TEAD-YAP interaction inhibition | HEK-TIYL cells, TEAD-Gal4/YAP UAS-luciferase luminescence | inhibition, % at 9.12 µM | 640,000 compounds, 1.4% hits | AID 1259422; in the data active means inhibition above about 32%;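 further: 0% = median of test compound wells and 100% = reference inhibitor wells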
# GPR151 activ: activates the human receptor GPR151; Q8TDV0; PathHunter beta-arrestin GPR151 cells, luminescence; activation, % at 11.2 µM; 650,000 compounds, 1% hits; in the data active means activation above about 4.9%;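 further: 0% = median of compound wells and 100% = cells with positive control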
# The depositor's hits bear a star; ! = repeats disagree. A selection: hits, their analogues and other compounds. The true share with any hit is near 3.4%.
SMILES,MITF primary,FBW7 activator,TEAD-YAP block,GPR151 activ
CCNc1cc(N2CCCC2)c2noc3c2c1C(=O)c1ccccc1-3,7.9,-0.2,4.0,-0.8
CC(=O)NC(c1ccco1)c1ccc2cccnc2c1O (configuration not stated),77.3*,-1.8,44.3*,0.1
COc1ccc(CNC(=O)N2CCN(Cc3nc(-c4ccco4)cs3)CC2)cc1OC,-0.3,-0.1,54.0*,2.1
CCC(C)OC(=O)C1=C(C)NC2=C(C(=O)CC(c3ccc(Cl)cc3)C2)C1c1cccc(Cl)c1 (configuration not stated),11.2,1.9*,6.2,1.0
O=C(Nc1cnc2ccccc2c1)c1ccc([N+](=O)[O-])cc1Cl,1.0,0.0,49.5*,-3.5
CCOC(=O)CS(=O)(=O)c1ccc(C(=O)N2CCN(c3cccc(C)c3C)CC2)cc1[N+](=O)[O-],-3.2,0.0,34.2*,0.6
Cc1cc(C)nc(SCc2nnc(SCCN3CCOCC3)o2)n1,12.7,0.8,1.6,-0.1
CCC(=O)Nc1nc(C)c(-c2csc(Nc3ccc(OC)cc3)n2)s1,10.6,-0.1,33.5*,-1.0
Cc1nc(C)n(-c2ccc(Nc3nccc(-c4cc(F)cc(-c5cn[nH]c5)c4)n3)cc2)n1,6.6,-0.2,-3.6,0.6
OC1(c2ccc(OC(F)F)cc2)CSC(=Nc2cccnc2)N1C1CC1 (configuration not stated),19.9,-0.1,42.1*,0.4
O=C(c1ccccc1)c1ccccc1C(=O)N1CCN(Cc2ccccc2)CC1,10.1,-0.1,0.2,-0.2
Cn1ccc(C(=O)Nc2nc3c(s2)CCCC3)n1,25.8,0.8,46.4*,-10.1
COc1ccc(OC)c(C2C(C#N)=C(N)OC3=C2C(=O)CC(c2ccccc2)C3)c1 (configuration not stated),5.5,0.0,46.9*,0.2
COc1ccc(OCC(=O)N2c3ccccc3Sc3ccc(Cl)cc32)cc1,-0.2,-0.1,-5.7,1.1
O=C(Cc1ccc(F)cc1)N1CC[C@@H]2[C@H](CCCN2C(=O)c2cc(=O)c3ccccc3o2)C1,12.5,0.2,5.7,-0.3
c1cc(-c2ccc3cnc(Nc4ccc(-n5cnc(N6CCOCC6)n5)cc4)nc3c2)ccn1,16.1,-0.1,-40.3,-1.4
CC1CCCN(c2cc(NCC(=O)O)c3c4c(onc24)-c2ccccc2C3=O)C1 (configuration not stated),58.8*,-0.6,67.4*,-1.5
Cc1cc(C)c2oc(-c3ccc(C)c(NC(=S)NC(=O)c4oc5ccccc5c4C)c3)nc2c1,-6.9,0.0,-3.6,-1.1
COc1ccc(NC(=O)C2(S(=O)(=O)c3ccc(Cl)cc3)CC2)cc1,5.8,0.2,10.8,0.3
COc1cc(CNc2ccccc2)cc(OC)c1OC,1.1,-0.2,-9.8,0.7
COc1cc(Nc2nc(-c3ccccc3)nc3nc[nH]c23)cc(OC)c1OC,5.0,0.0,59.5*,-0.5
CCOC(=O)c1c(NC(=O)c2cc(-c3cccs3)on2)sc(C)c1C,-8.2,2.8*,-1.6,1.4
COc1cc(Br)cc(C=C2C(=O)NC(=S)NC2=O)c1O,-11.7,-0.7,2.1,-1.7
CCN(c1ccc(OC)cc1)c1c(-c2ccccc2)c(=O)c1=O,11.5,-0.1,48.4*,0.0
c1ccc2c(c1)OCC(c1nc3ccc(-c4ccnc5[nH]ccc45)cc3[nH]1)O2 (configuration not stated),20.1,0.3,-38.5,1.3
SMILES,MITF primary,FBW7 activator,TEAD-YAP block,GPR151 activ
CC(C)c1ccc(NC(=O)c2ccc([N+](=O)[O-])cc2)cc1,20.9,0.0,-19.7,-1.3
CCC(CO)Nc1ccc2ncc(-c3cccc(NS(C)(=O)=O)c3)n2n1 (configuration not stated),-8.6,0.1,36.5*,1.3
CNC(=O)c1ccccc1Nc1cc(Nc2ccc(C(=O)N(C)C)cc2C)ncc1C(F)(F)F,-4.3,-0.1,72.7*,0.4
N#CC1=C(N)Oc2cc(N)ccc2C1c1cccc([N+](=O)[O-])c1 (configuration not stated),-2.2,0.3,40.4*,1.4
Cc1sc(NC(=O)CN(C(=O)c2ccc(Cl)cc2)C2CCCC2)c(C(N)=O)c1C,-14.6,-0.2,19.6,0.4
Cc1cc(NC(=O)c2cccc([N+](=O)[O-])c2)no1,29.9,0.8,4.6,-1.1
CCOC(=O)c1ccc(N/C=C\C(=O)c2ccc3c(c2)OCO3)cc1,-10.6,0.0,33.0*,-0.9
COc1ccc(/C=C2/C(=O)NC(=O)N(Cc3ccco3)C2=O)cc1C,58.8*,0.5,5.3,0.8
O=C(Nc1ccc(Cl)cc1)c1nn2cccnc2c1Cl,4.7,0.0,-65.9,0.0
COc1cccc(CNC(=O)C(=O)NCC2CCCN2S(=O)(=O)c2ccc(C)cc2)c1 (configuration not stated),2.5,-0.1,40.5*,3.5
COc1ccc(C2CC(=O)N3C(=C2C#N)SCC3(O)c2ccc(C)cc2)cc1 (configuration not stated),11.5,-0.2,-7.9,0.5
O=C1c2cccc3c(NCc4ccccc4O)ccc(c23)C(=O)N1c1ccccc1,-9.6,-0.1,-1.1,-1.0
Cc1nnc(SC(=O)N2c3ccccc3Sc3ccccc32)s1,7.2,-0.3,60.6*,0.2
CN1CCN(C(CNC(=O)Nc2ccc(F)cc2)c2ccc3c(c2)CCN3C)CC1 (configuration not stated),-0.5,-0.1,0.6,0.1
O=[N+]([O-])c1ccccc1CN1CCCCCC1,39.0,-0.2,6.4,0.8
